# Experimental data published in PubChem BioAssay (NCI).
# The panel holds about 83,000 compounds, 20% with a hit somewhere; the sample as a whole holds those more often.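 96-well plates, one dose, 48 hours. Percent growth reported; active if below 10.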 Unmarked numbers belong to inactive results. Active and inactive are the calls of the source.
# Legend:
# Test in all cases: NCI-60 one-dose screen, 48 h (100 = growth as untreated, 0 = no growth, -100 = all killed)
# Conditions in all cases: 10 µM unless noted
# NCI-H23 lung = tested on: NCI-H23 lung
# NCI-H226 lung = tested on: NCI-H226 lung
# NCI-H322M lung = tested on: NCI-H322M lung
# HOP-62 NSCLC = tested on: HOP-62 NSCLC
# NCI-H460 lung = tested on: NCI-H460 lung
# NCI-H522 lung = tested on: NCI-H522 lung
# A549/ATCC NSCLC = tested on: A549/ATCC NSCLC
# 786-0 renal = tested on: 786-0 renal
# COLO 205 colon = tested on: COLO 205 colon
# HOP-92 NSCLC = tested on: HOP-92 NSCLC
SMILES,growth (NCI-H23 lung),growth (NCI-H226 lung),growth (NCI-H322M lung),growth (HOP-62 NSCLC),growth (NCI-H460 lung),growth (NCI-H522 lung),growth (A549/ATCC NSCLC),growth (786-0 renal),growth (COLO 205 colon),growth (HOP-92 NSCLC)
COc1ccc2c(c1)Oc1nc(N)c(C#N)c(N)c1C2Sc1ccc(O)cc1 (configuration not stated),93%,94.5%,100%,94.5%,104%,-37.8% (active),98.4%,106%,79.7%,–
Fc1ccc(N/N=C/c2ccc(-n3cccn3)cc2)cc1,90.7%,92.3%,99.9%,82.1%,106%,77.2%,93.7%,104%,98.1%,–
[2H]c1cc2c(c([2H])c1F)/C(=C/c1[nH]c(C)c(C(=O)NCCN(CC)CC)c1C)C(=O)N2,43.5%,40.5%,47.7%,28.9%,47.5%,62.4%,56.5%,32.5%,38.3%,–
O=C(Nc1nccs1)c1noc2ccccc12,91.9%,92.7%,92%,86.8%,96.6%,86.6%,95.7%,95.7%,104%,–
Cc1[nH]c2ncnc(Oc3ccc(NC(=O)Nc4ccc(Cl)c(C(F)(F)F)c4)cc3)c2c1C,56.7%,75.1%,69.6%,59.3%,36.1%,25.3%,45.3%,84%,60.3%,–
O=CN1N=C(c2ccc3c(c2)OCO3)CC1c1cccc(Nc2ccnc3cc(C(F)(F)F)ccc23)c1 (configuration not stated),68.9%,69.2%,107%,81.2%,86.4%,68.3%,83.9%,90.7%,67.5%,–
O=CN1N=C(c2ccc(Cl)cc2)CC1c1cccc(Nc2ccnc3cc(C(F)(F)F)ccc23)c1 (configuration not stated),50.6%,61.9%,82.4%,67.1%,57.9%,57%,61.4%,81.5%,60.1%,–
CCCCc1nc(Cl)c(C2CC(c3ccc(Cl)cc3)=NN2c2cc(Cl)cc(Cl)c2)[nH]1 (configuration not stated),69.5%,92.3%,70.6%,52.9%,30.2%,32%,8.64% (active),41.3%,96.1%,–
N#CC1(C#N)C2=C(CCCC2)NC(c2c(F)cccc2Cl)C1(C#N)C#N (configuration not stated),82%,92.1%,91.1%,72.1%,95.1%,-14.1% (active),92.6%,88.7%,91.4%,–
C#C[C@@]1(O)[C@@H](CO)O[C@@H](n2cc(-c3ccco3)c3c(N)ncnc32)[C@@H]1O,78.6%,70.7%,69.5%,67.7%,52.1%,61.7%,68.5%,85.6%,46.4%,–
C=C(C)[C@@H]1CC[C@]2(C(=O)NCCCO)CC[C@]3(C)[C@H](CC[C@@H]4[C@@]5(C)CCCNC(C)(C)[C@@H]5CC[C@]43C)[C@@H]12,77.3%,79.8%,78.6%,–,68.9%,88%,73.1%,85.6%,-62.6% (active),58.1%
C=CCn1c(SCC(=O)Nc2ccc(C(=O)/C=C/c3ccc(Cl)cc3)cc2)nnc1-c1cc(OC)c(OC)c(OC)c1,92.9%,79.6%,101%,–,99.6%,76.3%,85.6%,81%,110%,89.2%
Cc1nc2sc(C(=O)Nc3cccc(Cl)c3C)c(N)c2cc1C(C)O (configuration not stated),32.6%,95.8%,55.6%,–,11.1%,-24.9% (active),24.7%,35.6%,-4.18% (active),43.2%
NCCN1CCNCC1,94.6%,89.6%,116%,–,108%,91.4%,102%,101%,122%,100%
CNS(=O)(=O)c1cccc(-c2ccc3c4c(n(C)c(=O)c3c2)-c2ccccc2C4=O)c1,43.9%,33.1%,92.8%,–,7.51% (active),49.3%,24%,25.3%,66.5%,61.2%
O=C1NCc2ccc3c(-c4cccc(Cl)c4)c[nH]c3c21,35.5%,89.6%,47.6%,–,12.9%,1.89% (active),15.8%,31.4%,-27% (active),52.7%
N#C/C(=C/c1ccc(O)c([N+](=O)[O-])c1)c1nc(-c2ccc([N+](=O)[O-])cc2)cs1,13.6%,52%,52.8%,86.8%,20.5%,11.2%,27.1%,51.9%,51.2%,–
COc1cc(NCC(=O)Nc2cc(Nc3ccc(C)cc3)ncn2)c(Cl)c(OC)c1Cl,91.7%,85.4%,84.8%,–,101%,74.1%,80.1%,96.7%,85.8%,78.7%
CCCCCCCc1n(Cc2ccc3ccccc3c2)c2ccccc2[n+]1Cc1ccc2ccccc2c1,-76.9% (active),-70.8% (active),-86% (active),–,-73% (active),-81.1% (active),-77.5% (active),-65.1% (active),-75.8% (active),-84.4% (active)
CCCCCOC(=O)c1ccccc1O,112%,97.8%,101%,–,108%,87.4%,96.2%,94.4%,120%,88%
C=C1C(=O)O[C@H]2[C@H]1CC/C(COC(=O)NCc1nc3ccccc3[nH]1)=C\CC[C@@]1(C)O[C@@H]21,87.2%,88.4%,112%,–,102%,-43.9% (active),94.6%,101%,18.8%,136%
CCN(CC)CC#CCOC(=O)[C@]1(C)CCC[C@]2(C)[C@H]3C[C@H]4C(C(C)C)=C[C@]3(CC[C@H]21)[C@@H]1C(=O)CCC(=O)[C@@H]14,57.3%,76.2%,87.7%,–,59.2%,29.5%,48.1%,54.1%,–,57%
CN(C)C1=NCCN1,99.3%,99.4%,105%,–,110%,73.4%,90%,89.6%,111%,74.8%
Cc1nc2sc(C(=O)Nc3ccccc3)c(N)c2cc1C(C)O (configuration not stated),39%,108%,49.9%,–,11.2%,18.3%,25.6%,31.1%,6.99% (active),73%
O=Cc1[nH]c(Sc2ccccc2)c2ccccc12,67.2%,66.9%,91.7%,–,90.5%,107%,96.1%,81.1%,–,45.7%
CSc1nc(-c2ccc(F)cc2)c(C#N)c(N2CCOCC2)n1,101%,80%,92.6%,–,102%,90.1%,88.6%,93.7%,–,73.9%
COc1ccc(C(C)c2cc(OC)c(OC)c(OC)c2)cc1 (configuration not stated),28.9%,80.2%,44.6%,–,4.97% (active),9.34% (active),18.6%,22.6%,-15.2% (active),–
CC(C)C[C@H](C(=O)O)N(C)C(=O)[C@@H]1CCCN1C(=O)[C@H](C)OC(=O)[C@H](CCC(N)=O)NC(=O)[C@@H]1CCC(=O)N1,109%,101%,98.5%,–,111%,88.7%,92.2%,96.1%,99.3%,102%
CCOC(=O)c1c(C)nc2c(c1N)/C(=C/c1ccccn1)C(=O)N2Cc1ccccc1,23.6%,44.4%,62.7%,–,4.8% (active),0.177% (active),44.6%,-64.8% (active),-42.7% (active),30.5%
